Experiment [1] can be described thus: qHTS assay to identify small molecule antagonists of the sonic hedgehog signaling (Shh) pathway (AID 1259369). Also: nearly all actives have a fitted effect of over 45% in size. Also: potency is read from the fitted curve at half-maximal effect. In outline: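 Stable Gli1-Luc reporter NIH/3T3 clone; quantitative HTS in stimulated mode with conditioned medium. Luminescence measured after 24hr compound treatment at 37 C.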
(In general: qHTS replaces the single test concentration by a dilution series.)

Experiment [2] concerns the target Estrogen receptor beta (Homo sapiens) (UniProt Q92731). In words: qHTS assay to identify small molecule agonists of the estrogen receptor beta (ER-beta) signaling pathway (AID 1259377; active = well fitted activation curve with a large enough effect in the signal ratio in the repeat runs, not every such curve was filed as active; the % refers to the signal ratio). In outline: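 ER-beta-UAS-bla HEK293T cells in medium with 2% charcoal-stripped FBS were exposed to compounds for 16 h at 37C. Beta-lactamase reporter activity was read as fluorescence after 2 h with LiveBLAzer B/G FRET substrate at room temperature.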

Experiment [3] has the same target. The experiment is described as follows: qHTS assay to identify small molecule antagonists of the estrogen receptor beta (ER-beta) signaling pathway (AID 1259378; active = well fitted inhibition curve with a large enough effect in the signal ratio in the repeat runs, not every such curve was filed as active; the % refers to the signal ratio; also: potency is read from the fitted curve at half-maximal effect). In outline: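 ER-beta-UAS-bla HEK293T (GripTite) cells in 2% charcoal-stripped FBS medium were preincubated 6 hr at 37C, dosed with compound, then stimulated with 1 nM E2 (final) for 16 hr; beta-lactamase reporter read by B/G FRET fluorescence after 2 hr substrate loading.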

A short description of experiment [4]: qHTS assay to identify small molecule agonists of the androgen receptor (AR) signaling pathway in the presence of an antagonist - cell viability counter screen (AID 1259379; active = well fitted curve in the direction sought with a large enough effect in the repeat runs; an effect the other way counts as inactive or inconclusive; also: nearly all actives have a fitted effect of over 25% in size; also: potency is read from the fitted curve at half-maximal effect). In outline: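 Nilutamide-containing (3.0uM final) MDA-kb2 cultures, 3,000 cells/well, were treated with compounds across 15 concentrations. After 16 hr at 37C with no CO2, cell viability was determined by CellTiter-Fluor fluorescence in the luciferase assay wells.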

A short description of experiment [5]: qHTS assay to identify small molecule agonists of the estrogen receptor beta (ER-beta) signaling pathway - cell viability counter screen (AID 1259380; active = well fitted curve in the direction sought with a large enough effect in the repeat runs; an effect the other way counts as inactive or inconclusive; also: nearly all actives have a fitted effect of over 30% in size; also: potency is read from the fitted curve at half-maximal effect). In outline:
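Steps: plate ER-beta-UAS-bla HEK293T cells, rest 6 hr; add compounds in DMSO; incubate 16 hr at 37C, 5% CO2; add FRET substrate 2 hr; add CellTiter-Glo, wait 30 min at room temperature; read luminescence.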

Experiment [6] has as its target Androgen receptor (Homo sapiens) (UniProt P10275). The experiment is described as follows: qHTS assay to identify small molecule agonists of the androgen receptor (AR) signaling pathway in the presence of an antagonist (AID 1259381). Also: nearly all actives have a fitted effect of over 15% in size. Also: potency is read from the fitted curve at half-maximal effect. In outline: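 Reporter-gene luminescence from MDA-kb2 cells exposed 16hr at 37C (0% CO2) to 15-point compound titrations with 3.0uM final nilutamide as AR antagonist.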

Experiment [7] can be described thus: qHTS assay to identify small molecule antagonists of the estrogen receptor beta (ER-beta) signaling pathway - cell viability counter screen (AID 1259382; active = well fitted curve in the direction sought with a large enough effect in the repeat runs; an effect the other way counts as inactive or inconclusive; also: nearly all actives have a fitted effect of over 55% in size; also: potency is read from the fitted curve at half-maximal effect). In outline: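 Viability is scored by CellTiter-Glo luminescence (30 min, room temperature) in ER-beta-UAS-bla HEK293T wells already read for reporter fluorescence. Compound exposure lasts 16 hr at 37C alongside 1nM 17-beta-estradiol in charcoal-stripped serum medium.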

The nature of experiment [8]: qHTS assay to identify small molecule agonists or antagonists of the thyroid stimulating hormone receptor (TSHR) signaling pathway - wild type cell line counter screen (AID 1259384). In outline: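 Wild-type HEK293 cells were plated 18 h at 37 C/5% CO2, pin-dosed with compound plus Ro20-1724 medium, held 30 min at room temperature, then given cAMP-d2 and anti-cAMP-cryptate; fluorescence was read after 1 h. Fifteen concentrations, triplicate.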

For experiment [9], the target named is Thyrotropin receptor (Homo sapiens) (UniProt P16473). In words: qHTS assay to identify small molecule antagonists of the thyroid stimulating hormone receptor (TSHR) signaling pathway (AID 1259385). Also: nearly all actives have a fitted effect of over 20% in size. In outline: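 TSHR-HEK293 cells were plated and held 18 h at 37C/5% CO2, then given compound plus Ro20-1724 and stimulated with TSH at 1.5 ng/mL final. After 30 min at room temperature, cAMP was detected with cAMP-d2/anti-cAMP-cryptate (1 h) by fluorescence.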

Experiment [10] deals with Estrogen receptor (Homo sapiens) (UniProt P03372). The experiment is described as follows: qHTS assay to identify small molecule agonists of the estrogen receptor alpha (ER-alpha) signaling pathway in the presence of an antagonist (AID 1259383). Also: top concentration of the series differs between compounds; nearly all actives have a fitted effect of over 15% in size. In outline:
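Readout was ERE-driven luciferase luminescence in VM7Luc4E2 cells, which express full-length ER-alpha endogenously. Compounds were tested at 15 concentrations for 22hr alongside 10.0nM ICI-182,780 (final concentration).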

This passage reports Potency results from PubChem BioAssay (Tox21).

Inconclusive results are not listed. Active and inactive are the calls of the source. Unless noted, calls follow the shape of the full dose curve.

Estrogen receptor beta (Homo sapiens), sequence (Q92731 whole entry, looked up): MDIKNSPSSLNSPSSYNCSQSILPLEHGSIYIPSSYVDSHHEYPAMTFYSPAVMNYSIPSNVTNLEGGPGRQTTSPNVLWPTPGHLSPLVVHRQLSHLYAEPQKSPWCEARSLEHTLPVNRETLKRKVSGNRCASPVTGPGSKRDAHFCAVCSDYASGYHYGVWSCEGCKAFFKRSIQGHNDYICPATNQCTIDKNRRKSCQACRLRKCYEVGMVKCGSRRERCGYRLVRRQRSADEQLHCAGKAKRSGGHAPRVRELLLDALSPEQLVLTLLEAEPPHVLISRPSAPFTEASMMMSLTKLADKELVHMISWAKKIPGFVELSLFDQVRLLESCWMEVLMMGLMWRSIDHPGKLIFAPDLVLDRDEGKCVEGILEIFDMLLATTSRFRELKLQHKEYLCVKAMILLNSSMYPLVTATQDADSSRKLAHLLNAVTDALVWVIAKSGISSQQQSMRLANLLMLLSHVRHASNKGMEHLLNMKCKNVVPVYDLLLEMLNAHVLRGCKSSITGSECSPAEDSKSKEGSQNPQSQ
Estrogen receptor (Homo sapiens), sequence (P03372 whole entry, looked up): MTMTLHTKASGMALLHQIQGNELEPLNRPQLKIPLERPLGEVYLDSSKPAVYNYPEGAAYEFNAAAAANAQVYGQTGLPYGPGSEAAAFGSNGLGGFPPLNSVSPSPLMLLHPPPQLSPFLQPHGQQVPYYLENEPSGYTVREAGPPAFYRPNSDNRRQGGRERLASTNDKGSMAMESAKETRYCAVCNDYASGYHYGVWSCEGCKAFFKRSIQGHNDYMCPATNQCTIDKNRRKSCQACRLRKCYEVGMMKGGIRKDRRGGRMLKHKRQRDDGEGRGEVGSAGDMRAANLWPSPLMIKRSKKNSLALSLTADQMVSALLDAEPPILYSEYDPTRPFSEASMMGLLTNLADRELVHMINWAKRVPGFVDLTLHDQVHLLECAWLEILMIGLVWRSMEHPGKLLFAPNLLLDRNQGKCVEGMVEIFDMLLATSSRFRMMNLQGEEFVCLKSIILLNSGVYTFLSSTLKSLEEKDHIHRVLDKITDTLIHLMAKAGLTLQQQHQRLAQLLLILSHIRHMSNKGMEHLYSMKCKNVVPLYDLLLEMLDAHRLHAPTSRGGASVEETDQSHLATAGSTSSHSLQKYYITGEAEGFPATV
Androgen receptor (Homo sapiens), sequence (P10275 whole entry, looked up): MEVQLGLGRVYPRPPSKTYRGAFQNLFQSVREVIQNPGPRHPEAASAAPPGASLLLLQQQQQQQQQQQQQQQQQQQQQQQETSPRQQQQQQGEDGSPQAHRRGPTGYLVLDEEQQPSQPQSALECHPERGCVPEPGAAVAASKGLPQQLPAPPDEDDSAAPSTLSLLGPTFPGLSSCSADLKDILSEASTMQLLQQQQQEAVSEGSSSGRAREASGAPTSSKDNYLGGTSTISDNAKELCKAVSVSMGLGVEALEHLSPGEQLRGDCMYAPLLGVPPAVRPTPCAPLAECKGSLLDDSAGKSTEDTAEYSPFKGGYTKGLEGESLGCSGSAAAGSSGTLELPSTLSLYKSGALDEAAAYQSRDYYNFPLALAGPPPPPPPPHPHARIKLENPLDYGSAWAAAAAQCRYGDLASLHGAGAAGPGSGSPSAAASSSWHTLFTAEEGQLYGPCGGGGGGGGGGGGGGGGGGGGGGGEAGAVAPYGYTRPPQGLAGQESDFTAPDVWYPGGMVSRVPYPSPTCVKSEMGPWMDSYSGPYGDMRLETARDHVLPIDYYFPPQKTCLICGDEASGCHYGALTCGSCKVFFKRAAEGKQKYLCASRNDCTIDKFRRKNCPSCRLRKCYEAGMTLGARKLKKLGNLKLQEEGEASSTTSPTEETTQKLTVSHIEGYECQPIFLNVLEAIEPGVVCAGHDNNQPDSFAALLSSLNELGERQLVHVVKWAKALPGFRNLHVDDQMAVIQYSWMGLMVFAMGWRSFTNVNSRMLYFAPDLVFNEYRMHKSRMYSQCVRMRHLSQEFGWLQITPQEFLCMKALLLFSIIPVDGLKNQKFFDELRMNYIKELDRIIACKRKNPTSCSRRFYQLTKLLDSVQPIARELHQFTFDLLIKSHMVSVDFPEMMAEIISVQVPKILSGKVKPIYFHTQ
Thyrotropin receptor (Homo sapiens), sequence (P16473 whole entry, looked up): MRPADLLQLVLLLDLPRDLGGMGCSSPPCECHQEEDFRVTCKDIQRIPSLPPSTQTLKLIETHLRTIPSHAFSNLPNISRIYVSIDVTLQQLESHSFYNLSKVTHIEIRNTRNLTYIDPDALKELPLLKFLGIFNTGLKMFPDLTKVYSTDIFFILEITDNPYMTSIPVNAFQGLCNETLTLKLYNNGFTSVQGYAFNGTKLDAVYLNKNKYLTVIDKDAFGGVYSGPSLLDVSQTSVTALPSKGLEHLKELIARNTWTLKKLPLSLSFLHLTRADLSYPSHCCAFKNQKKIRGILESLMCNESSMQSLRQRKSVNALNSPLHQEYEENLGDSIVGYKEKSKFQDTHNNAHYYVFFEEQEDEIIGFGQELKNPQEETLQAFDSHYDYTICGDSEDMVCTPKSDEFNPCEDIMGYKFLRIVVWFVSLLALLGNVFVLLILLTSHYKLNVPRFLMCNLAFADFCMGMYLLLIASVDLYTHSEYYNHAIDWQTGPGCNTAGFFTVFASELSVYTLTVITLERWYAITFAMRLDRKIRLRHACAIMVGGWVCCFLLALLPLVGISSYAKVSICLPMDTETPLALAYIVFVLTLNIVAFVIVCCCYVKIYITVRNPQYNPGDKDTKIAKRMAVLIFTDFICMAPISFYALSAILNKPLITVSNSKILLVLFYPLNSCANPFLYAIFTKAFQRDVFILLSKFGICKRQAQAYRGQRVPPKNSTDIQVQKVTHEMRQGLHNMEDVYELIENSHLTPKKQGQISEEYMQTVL

`O=C(NC(=O)c1ccccc1Cl)Nc1ccc(OC(F)(F)F)cc1`: the Potency entry in experiment [1], in experiment [2], in experiment [3], in [4], in experiment [5] and in [6] was “inactive” throughout. Besides, the Potency result in experiment [7], in experiment [8] and in [9] was “inactive” in each case.
Regarding `O=[N+]([O-])c1ccc(Cl)c(Cl)c1Cl`, the Potency result in experiment [1], in experiment [2], in experiment [3], in experiment [4], in experiment [7] and in [10] was “inactive” throughout. Also, the Potency result in [8] was “inactive”.
Regarding `c1ccc2nc(N3CCNCC3)ccc2c1`, the Potency entry in experiment [1], in [2], in experiment [3], in experiment [4], in experiment [7] and in experiment [10] was “inactive” in each case. In addition, the Potency in [5] was 23.7 µM (active).
Take `CCCCCCC[CH2][Sn]([Cl])([Cl])[CH2]CCCCCCC`: the Potency entry in [1], in experiment [2], in experiment [4], in experiment [6], in [7] and in [10] was “inactive” throughout. For the same compound, the Potency entry in experiment [8] and in [9] was “inactive” in each case. Further, in [3], the Potency was 48.5 µM (active).
Take `CSSC`: in experiment [1], the Potency was 15.5 µM (active). Further, the Potency entry in experiment [2], in experiment [3], in [4], in [5], in experiment [7] and in [8] was “inactive” each time. Besides, in experiment [9], the Potency result is “inactive”.
As for `C=Cc1cccc(CCl)c1`, the Potency entry in [1], in [2], in [3], in [4], in experiment [5] and in [7] was “inactive” in each case. Moreover, the Potency result in [10], in [8] and in [9] was “inactive” each time.
For `C=CC(=C)C`, the Potency entry in experiment [1], in [2], in experiment [3], in experiment [4], in experiment [5] and in experiment [7] was “inactive” in each case. For the same compound, the Potency result in experiment [10], in [8] and in experiment [9] was “inactive” in each case.
In the case of `Nc1nc(N)nc(Cl)n1`, the Potency result in experiment [1], in [2], in experiment [3], in [4], in experiment [5] and in experiment [7] was “inactive” throughout. Moreover, the Potency entry in [10], in experiment [8] and in experiment [9] was “inactive” in each case.
For `CCC(C)Nc1c([N+](=O)[O-])cc(C(C)(C)C)cc1[N+](=O)[O-]` (configuration not stated), the Potency result in experiment [1], in [2], in experiment [3], in experiment [4], in experiment [5] and in experiment [7] was “inactive” in each case. The Potency result in [10] and in [8] was “inactive” throughout.
As to `CC(C)C(Nc1ccc(C(F)(F)F)cc1Cl)C(=O)OC(C#N)c1cccc(Oc2ccccc2)c1` (configuration not stated), the Potency in [1] was 43.6 µM (active). Besides, the Potency result in [2], in [3], in experiment [4], in experiment [5], in experiment [7] and in experiment [10] was “inactive” each time.
As to `CCOP(=O)(OCC)Oc1cc(C)nc(C(C)C)n1`, the Potency result in experiment [1], in [2], in experiment [3], in experiment [4], in [5] and in experiment [7] was “inactive” each time. Besides, the Potency entry in experiment [8] and in experiment [9] was “inactive” throughout.
Regarding `Nc1cc(Cl)ccc1Cl`, the Potency result in [1], in experiment [2], in [3], in experiment [4], in experiment [5] and in [7] was “inactive” in each case. Besides, the Potency entry in experiment [8] and in [9] was “inactive” in each case.
As for `CC(C)c1c(CN(C)C(C)Cc2ccccc2)n(C)n(-c2ccccc2)c1=O` (configuration not stated), the Potency result in experiment [1], in experiment [2], in experiment [4], in experiment [7], in experiment [10] and in [8] was “inactive” throughout. Moreover, the Potency is 21.1 µM (active) in experiment [3] and 6.68 µM (active) in [5].
For the compound `CCC[CH2][Sn]([CH2]CCC)([CH2]CCC)[CH2]CCC`, the Potency in [1] is 13.7 µM (active); in [3], 19.3 µM (active); in experiment [4] it was 13.7 µM (active); in [5] it was 27.3 µM (active); in experiment [7] it was 43.3 µM (active). Moreover, the Potency entry in experiment [2], in experiment [8] and in experiment [9] was “inactive” throughout.
`Oc1cc(Cl)c(Cl)c(Cl)c1Cl`: the Potency in experiment [1] is 26.7 µM (active); in experiment [4] it was 59.7 µM (active). Moreover, the Potency result in [2], in experiment [6], in experiment [7], in experiment [10], in experiment [8] and in experiment [9] was “inactive” each time.
In the case of `CCN(CC)Cc1nccn1-c1ccc([N+](=O)[O-])cc1C(=O)c1ccccc1Cl`, the Potency entry in experiment [1], in experiment [2], in experiment [4], in experiment [5], in experiment [7] and in experiment [8] was “inactive” each time. The Potency entry in experiment [9] was “inactive”.
`CSC(=O)c1c(C(F)F)nc(C(F)(F)F)c(C(=O)SC)c1CC(C)C`: the Potency entry in [1], in experiment [2], in experiment [4], in experiment [7], in [10] and in experiment [8] was “inactive” in each case. Moreover, in experiment [9], the Potency result is “inactive”.
For the compound `CC(Cc1ccccc1)N(C)Cc1ccco1` (configuration not stated), the Potency result in experiment [1], in experiment [4], in experiment [5], in [6], in experiment [7] and in [10] was “inactive” each time. Moreover, the Potency entry in experiment [8] and in experiment [9] was “inactive” in each case.
`Nc1c(Cl)c(Cl)c(Cl)c(Cl)c1Cl`: the Potency result in experiment [1], in experiment [4], in [5], in experiment [7], in experiment [8] and in experiment [9] was “inactive” throughout. Also, in [6], the Potency is 54.5 µM (active).
On to `CCC(OC(C)=O)C(CC(C)NC)(c1ccccc1)c1ccccc1` (configuration not stated), for which the Potency in [1] was 30.9 µM (active); in [4], 49 µM (active); in experiment [5] it was 49 µM (active); in experiment [7], 54.9 µM (active). The Potency entry in [6], in experiment [10] and in experiment [8] was “inactive” throughout.
Consider `CC(C)Br`, for which the Potency entry in experiment [1], in experiment [2], in experiment [4], in experiment [7], in [10] and in experiment [8] was “inactive” each time. Also, the Potency result in [9] is “inactive”.
As for `N#Cc1sc2c(=O)c3ccccc3c(=O)c=2sc1C#N`, the Potency is 3.86 µM (active) in experiment [1], 17.2 µM (active) in experiment [4], 21.7 µM (active) in [5] and 17.2 µM (active) in [7]. Besides, the Potency entry in experiment [6], in experiment [10] and in [8] was “inactive” in each case.
As to `CNN`, the Potency entry in experiment [1], in experiment [4], in experiment [5] and in [7] was “inactive” in each case.
Regarding `BrCC(Br)(Br)Br`, the Potency entry in [1], in experiment [2], in experiment [5], in experiment [6], in experiment [7] and in experiment [10] was “inactive” each time.
For `Cc1ccc2cc3c(ccc4ccccc43)c3c2c1CC3`, the Potency entry in experiment [1], in [3], in experiment [4], in experiment [5], in experiment [7] and in experiment [10] was “inactive” in each case. Moreover, the Potency entry in experiment [8] and in [9] was “inactive” each time.
As to `CCOP(=S)(NC(C)C)Oc1ccccc1C(=O)OC(C)C` (configuration not stated), the Potency entry in [1], in experiment [2], in experiment [10] and in experiment [8] was “inactive” throughout. In addition, in experiment [5], the Potency is 3.86 µM (active).
With `Fc1ccc(C(OCCN2CCN(CCCc3ccccc3)CC2)c2ccc(F)cc2)cc1`, the Potency in experiment [1] was 5.31 µM (active); in experiment [4], 26.6 µM (active); in experiment [5] it was 26.6 µM (active); in [7], 26.6 µM (active). Further, the Potency entry in [6], in experiment [10] and in experiment [8] was “inactive” throughout.
